# Experimental data from ChEMBL document CHEMBL1961873, “Compounds: GSK PKIS; Assays: Nanosyn kinase panel” (2012).
# Experiments:
# [1] = target: T1, Serine/threonine-protein kinase Nek9 (Homo sapiens) (UniProt Q8TD19); conditions: at 1 µM;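 note: each value is a mean percent inhibition of NEK9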
# T1 sequence (whole entry): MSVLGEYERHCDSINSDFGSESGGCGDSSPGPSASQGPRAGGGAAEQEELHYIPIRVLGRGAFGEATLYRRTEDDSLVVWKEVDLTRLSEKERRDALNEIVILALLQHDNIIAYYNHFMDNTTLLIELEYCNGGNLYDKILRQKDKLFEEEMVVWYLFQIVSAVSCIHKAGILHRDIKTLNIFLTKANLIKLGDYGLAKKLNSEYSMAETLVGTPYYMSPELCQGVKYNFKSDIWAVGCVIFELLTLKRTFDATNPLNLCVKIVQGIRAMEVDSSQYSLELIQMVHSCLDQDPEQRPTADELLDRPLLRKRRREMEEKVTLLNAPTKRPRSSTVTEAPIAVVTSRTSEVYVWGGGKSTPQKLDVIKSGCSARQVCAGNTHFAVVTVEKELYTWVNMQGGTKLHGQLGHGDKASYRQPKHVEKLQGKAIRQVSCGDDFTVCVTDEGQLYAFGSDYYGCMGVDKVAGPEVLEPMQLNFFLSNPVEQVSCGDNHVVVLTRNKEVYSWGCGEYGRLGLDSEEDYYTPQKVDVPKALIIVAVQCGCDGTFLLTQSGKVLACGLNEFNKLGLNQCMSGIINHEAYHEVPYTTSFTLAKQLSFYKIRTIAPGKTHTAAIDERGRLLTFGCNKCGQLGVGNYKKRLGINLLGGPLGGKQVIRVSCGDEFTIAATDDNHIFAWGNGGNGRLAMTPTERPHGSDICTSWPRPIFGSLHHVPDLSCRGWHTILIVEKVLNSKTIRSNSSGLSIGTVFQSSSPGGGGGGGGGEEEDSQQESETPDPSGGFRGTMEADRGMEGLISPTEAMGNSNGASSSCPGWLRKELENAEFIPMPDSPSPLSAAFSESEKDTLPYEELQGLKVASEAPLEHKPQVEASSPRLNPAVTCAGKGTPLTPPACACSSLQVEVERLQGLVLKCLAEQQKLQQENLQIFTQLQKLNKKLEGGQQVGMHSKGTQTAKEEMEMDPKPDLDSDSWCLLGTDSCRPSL
# [2] = target: Serine/threonine-protein kinase PLK1 (Homo sapiens) (UniProt P53350); conditions: at 0.1 µM
# [3] = target: Serine/threonine-protein kinase PLK1 (Homo sapiens) (UniProt P53350); conditions: at 1 µM
# [4] = target: T2, Dual specificity protein kinase TTK (Homo sapiens) (UniProt P33981); conditions: at 0.1 µM
# T2 sequence (whole entry): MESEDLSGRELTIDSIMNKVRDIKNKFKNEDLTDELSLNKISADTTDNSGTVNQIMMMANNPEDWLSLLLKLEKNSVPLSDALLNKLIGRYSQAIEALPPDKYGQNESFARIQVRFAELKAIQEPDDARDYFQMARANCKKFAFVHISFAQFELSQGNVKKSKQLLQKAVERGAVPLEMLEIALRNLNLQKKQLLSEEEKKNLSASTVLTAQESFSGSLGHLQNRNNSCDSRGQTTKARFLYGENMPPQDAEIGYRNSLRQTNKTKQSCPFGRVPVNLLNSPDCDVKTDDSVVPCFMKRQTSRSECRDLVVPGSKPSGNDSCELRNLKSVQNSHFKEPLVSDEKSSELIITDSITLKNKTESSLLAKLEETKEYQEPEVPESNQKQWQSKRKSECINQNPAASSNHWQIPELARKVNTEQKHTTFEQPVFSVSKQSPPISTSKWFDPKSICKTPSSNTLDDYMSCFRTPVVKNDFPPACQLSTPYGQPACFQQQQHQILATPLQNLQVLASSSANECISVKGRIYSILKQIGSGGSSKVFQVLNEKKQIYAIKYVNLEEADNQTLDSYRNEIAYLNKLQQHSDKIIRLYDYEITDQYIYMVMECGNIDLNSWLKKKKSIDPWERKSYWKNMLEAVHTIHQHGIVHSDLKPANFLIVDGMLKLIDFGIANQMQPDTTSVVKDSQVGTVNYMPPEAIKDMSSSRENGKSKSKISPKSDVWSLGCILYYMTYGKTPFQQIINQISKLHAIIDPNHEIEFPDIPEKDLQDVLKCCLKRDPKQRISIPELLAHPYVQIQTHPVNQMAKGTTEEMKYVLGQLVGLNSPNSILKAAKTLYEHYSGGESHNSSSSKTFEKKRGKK
# [5] = tested on: T3, Receptor-type tyrosine-protein kinase FLT3 (Homo sapiens), P36888 [D835Y]; conditions: at 1 µM
# T3 sequence (whole entry): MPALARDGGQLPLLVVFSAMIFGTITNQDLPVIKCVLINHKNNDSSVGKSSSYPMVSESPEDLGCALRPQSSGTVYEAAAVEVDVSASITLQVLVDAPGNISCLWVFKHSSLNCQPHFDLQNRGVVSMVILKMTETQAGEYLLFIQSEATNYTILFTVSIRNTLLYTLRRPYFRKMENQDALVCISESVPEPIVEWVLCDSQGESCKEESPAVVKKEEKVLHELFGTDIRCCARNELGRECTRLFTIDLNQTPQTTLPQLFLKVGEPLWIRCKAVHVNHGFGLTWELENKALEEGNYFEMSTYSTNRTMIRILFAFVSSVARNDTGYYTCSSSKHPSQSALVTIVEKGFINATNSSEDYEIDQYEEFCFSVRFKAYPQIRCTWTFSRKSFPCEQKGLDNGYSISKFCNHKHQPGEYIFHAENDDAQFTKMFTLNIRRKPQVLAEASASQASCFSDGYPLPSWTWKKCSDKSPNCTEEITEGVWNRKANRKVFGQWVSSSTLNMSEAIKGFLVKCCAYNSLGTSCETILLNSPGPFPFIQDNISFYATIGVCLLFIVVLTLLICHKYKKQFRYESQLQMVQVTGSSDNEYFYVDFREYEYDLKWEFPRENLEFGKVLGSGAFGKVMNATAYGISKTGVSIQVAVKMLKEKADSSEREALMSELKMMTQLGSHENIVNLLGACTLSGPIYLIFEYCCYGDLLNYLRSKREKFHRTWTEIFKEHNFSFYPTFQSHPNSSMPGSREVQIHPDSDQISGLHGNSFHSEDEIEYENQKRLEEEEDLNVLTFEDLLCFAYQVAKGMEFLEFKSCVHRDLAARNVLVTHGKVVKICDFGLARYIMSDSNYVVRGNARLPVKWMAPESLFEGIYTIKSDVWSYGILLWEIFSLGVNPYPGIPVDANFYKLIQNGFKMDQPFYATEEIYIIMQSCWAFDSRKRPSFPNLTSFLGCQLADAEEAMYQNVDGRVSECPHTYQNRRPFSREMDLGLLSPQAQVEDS
# [6] = target: Vascular endothelial growth factor receptor 3 (Homo sapiens) (UniProt P35916); conditions: at 0.1 µM
# [7] = target: Vascular endothelial growth factor receptor 3 (Homo sapiens) (UniProt P35916); conditions: at 1 µM
# [8] = target: Macrophage colony-stimulating factor 1 receptor (Homo sapiens) (UniProt P07333); conditions: at 0.1 µM
# [9] = target: Macrophage colony-stimulating factor 1 receptor (Homo sapiens) (UniProt P07333); conditions: at 1 µM
# [10] = target: Tyrosine-protein kinase Fyn (Homo sapiens) (UniProt P06241); conditions: at 0.1 µM
# Chain of Tyrosine-protein kinase Fyn (Homo sapiens) (P06241 2-537 limits assumed): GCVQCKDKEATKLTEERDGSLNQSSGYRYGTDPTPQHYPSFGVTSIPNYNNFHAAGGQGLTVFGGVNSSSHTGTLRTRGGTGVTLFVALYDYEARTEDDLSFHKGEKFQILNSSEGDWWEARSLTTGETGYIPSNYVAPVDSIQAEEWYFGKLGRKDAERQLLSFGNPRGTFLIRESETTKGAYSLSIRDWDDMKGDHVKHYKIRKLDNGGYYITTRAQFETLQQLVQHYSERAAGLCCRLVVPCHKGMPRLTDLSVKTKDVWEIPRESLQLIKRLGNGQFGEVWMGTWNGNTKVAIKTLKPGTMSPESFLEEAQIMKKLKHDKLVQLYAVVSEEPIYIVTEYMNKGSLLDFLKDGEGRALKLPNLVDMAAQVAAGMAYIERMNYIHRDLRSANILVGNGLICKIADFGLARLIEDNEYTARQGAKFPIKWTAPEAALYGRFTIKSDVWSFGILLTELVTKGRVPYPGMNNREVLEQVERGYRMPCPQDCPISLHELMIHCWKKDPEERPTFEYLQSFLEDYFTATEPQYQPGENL
# Chain of Vascular endothelial growth factor receptor 3 (Homo sapiens) (P35916 whole entry): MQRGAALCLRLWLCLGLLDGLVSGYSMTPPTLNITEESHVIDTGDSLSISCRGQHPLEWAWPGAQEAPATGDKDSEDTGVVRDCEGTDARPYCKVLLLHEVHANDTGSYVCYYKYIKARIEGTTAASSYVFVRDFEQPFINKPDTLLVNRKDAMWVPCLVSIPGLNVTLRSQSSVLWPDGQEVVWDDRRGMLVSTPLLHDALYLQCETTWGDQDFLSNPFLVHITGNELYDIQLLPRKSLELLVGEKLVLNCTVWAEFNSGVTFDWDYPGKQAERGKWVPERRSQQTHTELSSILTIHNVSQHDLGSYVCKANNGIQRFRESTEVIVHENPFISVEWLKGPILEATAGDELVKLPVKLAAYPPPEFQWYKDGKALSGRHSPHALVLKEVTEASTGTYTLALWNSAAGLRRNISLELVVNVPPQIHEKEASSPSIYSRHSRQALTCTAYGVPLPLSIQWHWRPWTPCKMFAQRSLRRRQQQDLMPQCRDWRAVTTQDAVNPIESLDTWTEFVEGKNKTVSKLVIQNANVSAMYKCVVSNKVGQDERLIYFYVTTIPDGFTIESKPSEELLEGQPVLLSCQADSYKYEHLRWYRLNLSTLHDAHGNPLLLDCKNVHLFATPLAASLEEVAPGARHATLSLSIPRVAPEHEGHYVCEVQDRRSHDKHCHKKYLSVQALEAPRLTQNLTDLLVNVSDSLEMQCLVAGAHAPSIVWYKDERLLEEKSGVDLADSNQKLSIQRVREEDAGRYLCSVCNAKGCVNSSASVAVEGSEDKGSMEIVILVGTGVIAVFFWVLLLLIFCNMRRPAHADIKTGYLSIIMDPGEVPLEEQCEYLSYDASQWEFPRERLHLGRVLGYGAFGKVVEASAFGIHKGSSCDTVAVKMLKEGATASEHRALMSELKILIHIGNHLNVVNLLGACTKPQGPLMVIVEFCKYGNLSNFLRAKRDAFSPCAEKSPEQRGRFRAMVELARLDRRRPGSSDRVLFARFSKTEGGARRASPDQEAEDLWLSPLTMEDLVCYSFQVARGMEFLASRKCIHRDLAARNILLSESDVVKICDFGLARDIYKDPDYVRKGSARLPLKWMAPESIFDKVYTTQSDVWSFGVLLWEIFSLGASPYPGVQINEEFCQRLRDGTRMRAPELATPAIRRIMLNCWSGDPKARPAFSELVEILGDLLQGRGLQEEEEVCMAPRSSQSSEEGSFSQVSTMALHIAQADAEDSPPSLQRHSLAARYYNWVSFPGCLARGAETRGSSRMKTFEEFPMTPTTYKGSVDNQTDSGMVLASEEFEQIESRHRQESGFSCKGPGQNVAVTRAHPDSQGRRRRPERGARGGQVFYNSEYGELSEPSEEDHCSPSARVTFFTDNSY
# Chain of Macrophage colony-stimulating factor 1 receptor (Homo sapiens) (P07333 whole entry): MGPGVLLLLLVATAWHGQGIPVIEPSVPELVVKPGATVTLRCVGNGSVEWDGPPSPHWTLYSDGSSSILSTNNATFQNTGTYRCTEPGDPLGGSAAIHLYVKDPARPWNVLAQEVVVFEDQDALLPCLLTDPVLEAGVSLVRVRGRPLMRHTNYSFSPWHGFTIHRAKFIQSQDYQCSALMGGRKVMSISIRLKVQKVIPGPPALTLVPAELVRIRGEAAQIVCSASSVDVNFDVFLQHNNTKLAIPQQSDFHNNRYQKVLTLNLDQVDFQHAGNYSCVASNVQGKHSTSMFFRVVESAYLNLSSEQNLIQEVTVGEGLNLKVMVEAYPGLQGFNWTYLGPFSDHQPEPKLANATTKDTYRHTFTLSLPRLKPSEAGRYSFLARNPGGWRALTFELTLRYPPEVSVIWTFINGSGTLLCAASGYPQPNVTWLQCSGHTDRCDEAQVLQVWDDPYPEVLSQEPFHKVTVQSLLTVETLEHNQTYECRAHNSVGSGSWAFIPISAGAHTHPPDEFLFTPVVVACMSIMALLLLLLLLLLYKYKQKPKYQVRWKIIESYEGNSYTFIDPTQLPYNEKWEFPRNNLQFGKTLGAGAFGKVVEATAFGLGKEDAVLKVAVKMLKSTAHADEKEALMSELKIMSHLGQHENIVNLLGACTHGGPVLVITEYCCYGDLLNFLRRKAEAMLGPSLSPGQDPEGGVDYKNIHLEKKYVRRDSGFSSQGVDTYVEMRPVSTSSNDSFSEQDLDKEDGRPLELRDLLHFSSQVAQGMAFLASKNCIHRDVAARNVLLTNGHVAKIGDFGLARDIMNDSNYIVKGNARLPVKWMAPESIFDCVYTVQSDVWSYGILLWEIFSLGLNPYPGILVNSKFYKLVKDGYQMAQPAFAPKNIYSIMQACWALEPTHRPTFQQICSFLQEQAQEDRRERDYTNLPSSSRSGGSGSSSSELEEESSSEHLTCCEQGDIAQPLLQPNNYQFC
# Chain of Serine/threonine-protein kinase PLK1 (Homo sapiens) (P53350 whole entry): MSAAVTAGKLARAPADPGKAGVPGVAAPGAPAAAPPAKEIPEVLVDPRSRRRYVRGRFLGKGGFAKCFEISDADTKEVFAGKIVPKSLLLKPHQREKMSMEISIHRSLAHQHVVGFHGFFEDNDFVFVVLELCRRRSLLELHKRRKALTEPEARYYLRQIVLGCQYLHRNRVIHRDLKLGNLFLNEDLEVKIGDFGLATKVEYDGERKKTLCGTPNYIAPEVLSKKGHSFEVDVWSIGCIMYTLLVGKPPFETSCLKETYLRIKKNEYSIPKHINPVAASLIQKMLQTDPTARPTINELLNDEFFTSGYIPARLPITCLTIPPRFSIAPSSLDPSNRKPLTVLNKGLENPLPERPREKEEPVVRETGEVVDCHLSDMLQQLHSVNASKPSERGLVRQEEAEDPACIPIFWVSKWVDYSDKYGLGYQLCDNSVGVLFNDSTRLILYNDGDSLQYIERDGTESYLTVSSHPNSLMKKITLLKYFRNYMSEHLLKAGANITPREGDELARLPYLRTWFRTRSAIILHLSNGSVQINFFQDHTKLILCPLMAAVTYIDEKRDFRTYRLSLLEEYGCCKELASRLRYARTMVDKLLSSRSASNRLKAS
Compound,inhibition [1],inhibition [2],inhibition [3],inhibition [4],inhibition [5],inhibition [6],inhibition [7],inhibition [8],inhibition [9],inhibition [10]
CC(C)c1ccc2c(c1)NC(=O)/C2=N/Nc1ccc(S(N)(=O)=O)cc1,4.79%,2.6%,1.38%,2.93%,3.33%,1.38%,5.37%,5.18%,34.6%,2.02%
CCOc1nccc2c1nc(-c1nonc1N)n2CC,11.4%,5.12%,5.25%,7.47%,-1.34%,12.8%,19.3%,0.65%,2.68%,0.3%
CS(=O)(=O)Nc1cccc(-c2ccc3c(NC(=O)C4CC4)n[nH]c3c2)c1,3.4%,0.09%,2.1%,2.91%,-5.02%,3.41%,1.96%,-0.21%,1.8%,2.53%
c1ccc(Cc2nc3ccc(Nc4ncnc5ccccc45)cc3[nH]2)cc1,1.93%,2.22%,1.76%,5.97%,5.06%,0.79%,2.3%,4.66%,5.24%,1.56%
Nc1nccc(C#Cc2cncnc2Nc2ccc(OCc3cccc(F)c3)c(Cl)c2)n1,1.53%,3.36%,3.68%,5.31%,7.19%,3.89%,0.33%,2.3%,5.18%,-0.31%
NS(=O)(=O)c1cccc(Nc2cc(-c3ccc(F)cc3)n[nH]2)c1,9.48%,3.38%,3.33%,5.88%,13.9%,-0.78%,2.02%,3.25%,16.6%,1.7%
FC(F)(F)c1ccc(-c2nn3ncccc3c2-c2ccnc(Nc3ccc4c(c3)OCCO4)n2)cc1,-0.89%,0.09%,-1.77%,3.35%,-0.25%,-2.47%,4.74%,0.29%,10.3%,2.65%
COc1cc2ncn(-c3cc(OCc4ccccc4S(C)(=O)=O)c(C#N)s3)c2cc1OC,1.96%,10%,47.5%,5.84%,23.9%,26.8%,73.4%,6.26%,33.2%,30.9%
CN(C)C(=O)O[C@@H]1CN[C@@H](C#Cc2cc3ncnc(Nc4ccc(OCc5cccc(F)c5)c(Cl)c4)c3s2)C1,5.37%,4.55%,3.19%,1.31%,-2.2%,-0.2%,0.49%,-1.87%,2.32%,1.01%
CCS(=O)(=O)c1ccc(OC)c(Nc2nccc(N(C)c3ccc4c(C)n[nH]c4c3)n2)c1,6.15%,4.22%,8.94%,10.8%,-5.27%,94.8%,104%,5.72%,32.2%,39%
COc1cc2ncnc(Nc3ccc(C)c(O)c3)c2cc1OC,11.6%,2.93%,2.77%,9.85%,2.41%,97.5%,107%,4.29%,6.14%,12.8%
CCS(=O)(=O)c1ccc(OC)c(Nc2ncc(-c3cccc(OC)c3)o2)c1,4.07%,4.39%,1.04%,2.75%,78.5%,27.6%,77.8%,26.4%,71.9%,27.6%
COc1cc2ncnc(Nc3ccc4c(cnn4Cc4ccccc4)c3)c2cc1OC,8.26%,3.61%,3.2%,10.4%,2.33%,4.91%,15%,-1.86%,3.16%,7.78%
COc1cccc(-n2ncc3c(N/N=C/c4ccc(C)cc4)ncnc32)c1,9.51%,7.38%,14.2%,18.3%,10.3%,3.28%,4.5%,4.53%,12.9%,5.39%
OCc1ccc(-c2nc(-c3ccccn3)c(-c3ccc4c(c3)OCO4)[nH]2)cc1,2.88%,3.56%,4.3%,7.41%,-0.9%,1.47%,-0.57%,3.57%,4.35%,2.25%
NS(=O)(=O)c1ccc(Nc2cc(-c3cccc(O)c3)n[nH]2)cc1,2.91%,5.76%,4.69%,16%,30.9%,6.76%,6.9%,5.17%,15.4%,4.67%
COc1cccc(-n2nc(C)c3c(N/N=C(\C)c4ccncc4)ncnc32)c1,2.13%,-0.78%,2.34%,2.35%,1.49%,1.67%,1.25%,-1.96%,5.8%,1.21%
